# Key:
# Assay type in all cases: functional
# [1] = tested on: Plasmodium falciparum; assay: GSK_TCMDC: Inhibition of Plasmodium falciparum 3D7 in whole red blood cells, using parasite LDH activity as an index of growth. Test compounds present at 2uM
# [2] = tested on: Plasmodium falciparum; assay: GSK_TCMDC: Inhibition of Plasmodium falciparum Dd2 in whole red blood cells, using parasite LDH activity as an index of growth. Test compounds present at 2uM
# [3] = tested on: HepG2; assay: GSK_TCMDC: Percent inhibition of human HepG2 cell line. Test compounds present at 10uM.
SMILES,Inhibition [1] [%],Inhibition [2] [%],Inhibition [3] [%]
O=C(NCc1cccc(F)c1)Nc1ccc(-c2cccc(-c3nc4cc(F)ccc4[nH]3)c2)cc1,88,2,31
O=C(Nc1ccncc1)c1cn(-c2ccccc2)nc1-c1cccs1,98,10,7
Cl.NC1=NC2(CCCC2)C(c2ccc(Cl)c(Cl)c2)C(N)=N1 (stereo not drawn),92,3,7
O=c1cc(NCCCNC2CCc3ccc(Cl)cc32)[nH]c2ccccc12 (stereo not drawn),92,39,0
Cc1c(-c2cccc(CNCCc3ccc(Cl)cc3)c2)cnc(N)c1C.Cl,87,30,9
CC(C)c1ccc(NC(=O)Nc2ccc(CCNCCCc3ccccc3)cc2)cc1,100,56,22
Cc1cc(C2CCN(CCCCNC(=O)c3ccc(NC(=O)c4ccc(Cl)cc4)cc3)CC2)c(C)cc1OC(C)C.Cl,100,92,22
CN1CCC(NCc2cccc(-c3ccc(S(=O)(=O)NCCc4ccccn4)cc3)c2)CC1.O=C(O)C(F)(F)F,95,1,10
Oc1ccccc1CNC1CCCCC1NCc1ccccc1O (stereo not drawn),96,66,53
CCN1CCN(C(=O)NC(C(=O)N(C)Cc2ccc(-c3ccc(C(F)(F)F)cc3)cc2)c2cccs2)C(=O)C1=O (stereo not drawn),99,95,0
COC(=O)C1(NC(=O)c2ccc(-n3nc(C)c(-c4ccccc4)c3N)cc2)CCCC1,96,81,9

# — ChEMBL document CHEMBL1157539, “Thousands of chemical starting points for antimalarial lead identification” (Nature, 2010)
